Experimental data: PubChem BioAssay (NCI)
About 79,000 compounds went through this panel and 15% of them were active in at least one assay; those are over-represented in the sample as a whole. Calls of active or inactive are those of the source. Cut-off read from the data, not from the text of the source: active = growth inhibition above about 70%; inactive = the rest.

How the values were obtained:
[1] = NCI Yeast Anticancer Drug Screen. Data for the mec2-1 strain (AID 157); details: S. cerevisiae mec2-1 strain, stronger effect = higher value
How it was run: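 Cells of the genetically defined mec2-1 yeast strain are incubated with test compound. Inhibition of growth is calculated against vehicle-treated controls.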

[2] = NCI Yeast Anticancer Drug Screen. Data for the rad14 strain (AID 159);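 note: 0% = growth of vehicle-treated control cultures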; details: S. cerevisiae rad14 strain growth inhibition, stronger effect = higher value
How it was run: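 Inhibition of growth is reported for a repair-deficient yeast mutant following compound treatment, calculated relative to cultures that received vehicle.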

[3] = NCI Yeast Anticancer Drug Screen. Data for the sgs1 mgt1 strain (AID 161);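 note: 0% = growth of cultures given vehicle only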; details: S. cerevisiae sgs1 mgt1 strain, stronger effect = higher value
How it was run: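 Test agents were incubated with a DNA-repair-mutant yeast strain. Growth was then read and compared against vehicle-treated controls.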

[4] = NCI Yeast Anticancer Drug Screen. Data for the CLN2oe strain (AID 163);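 note: 0% = growth of vehicle-only control cultures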; details: S. cerevisiae CLN2oe strain, stronger effect = higher value
How it was run: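 Strain altered in cell-cycle control, incubated with compound; growth compared to solvent-treated controls.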

[5] = NCI Yeast Anticancer Drug Screen. Data for the cln2 rad14 strain (AID 165);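 note: 0% = growth equal to vehicle treated cultures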; details: S. cerevisiae cln2 rad14 strain, stronger effect = higher value
How it was run: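 The screen exposed genetically defined yeast (cln2 rad14) to test compounds and scored growth inhibition relative to vehicle-treated controls.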

[6] = NCI Yeast Anticancer Drug Screen. Data for the bub3 strain (AID 167); details: S. cerevisiae bub3 mutant strain, stronger effect = higher value
How it was run: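 Mutant yeast screening strain plus compound; vehicle-treated cultures serve as the 0% inhibition reference.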

[7] = NCI Yeast Anticancer Drug Screen. Data for the wt2 strain (AID 169); details: S. cerevisiae wt2 strain growth inhibition, stronger effect = higher value
How it was run: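 Steps: yeast strain treated with compound; growth recorded; inhibition calculated relative to cultures given vehicle alone.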

[8] = NCI Yeast Anticancer Drug Screen. Data for the mlh1 strain (AID 171);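 note: 0% = growth of vehicle-treated control cultures of the same strain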; details: S. cerevisiae mlh1 strain growth inhibition, stronger effect = higher value
How it was run: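 Yeast screen: mutant strain plus compound, growth scored against vehicle control wells.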

[9] = NCI Yeast Anticancer Drug Screen. Data for the mlh1 rad18 strain (AID 175); details: S. cerevisiae mlh1 rad18 strain growth inhibition, stronger effect = higher value
How it was run: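 Compound-treated yeast growth, normalised to vehicle controls. Strain bears defined DNA repair mutations.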

[10] = NCI Yeast Anticancer Drug Screen. Data for the rad18 strain (AID 177); details: S. cerevisiae rad18 mutant growth inhibition, stronger effect = higher value
How it was run: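 Inhibition values reflect reduced yeast growth compared with vehicle-treated controls, using a strain engineered with a DNA damage repair defect.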

[11] = NCI Yeast Anticancer Drug Screen. Data for the rad52 strain (AID 147);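 note: 0% = growth of vehicle-treated control cultures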; details: S. cerevisiae rad52 mutant growth inhibition, stronger effect = higher value
How it was run: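 Genetically altered yeast (DNA damage repair defect) treated with compound; inhibition calculated relative to vehicle.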

[12] = NCI Yeast Anticancer Drug Screen. Data for the rad50EPP+ strain (AID 151);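 note: 0% = growth of vehicle-treated control cultures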; details: S. cerevisiae rad50 mutant strain, stronger effect = higher value
How it was run: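 Strain rad50EPP+; compound exposure; % growth inhibition vs vehicle.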

[13] = NCI Yeast Anticancer Drug Screen. Data for the mgt1 strain (AID 153); details: S. cerevisiae mgt1 mutant growth inhibition, stronger effect = higher value
How it was run: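 Read-out: yeast growth inhibition vs vehicle control. Strain mgt1, drawn from a panel altered in DNA damage repair or cell cycle control.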

[14] = NCI Yeast Anticancer Drug Screen. Data for the rad50 strain (AID 155);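 note: 0% = growth of vehicle-only cultures of the same strain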; details: S. cerevisiae rad50 strain growth inhibition, stronger effect = higher value
How it was run: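 Vehicle-treated cultures provide the reference for the growth inhibition reported for compound-exposed, repair-deficient yeast.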

[15] = NCI Yeast Anticancer Drug Screen. Data for the sgs1 strain (AID 173);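 note: 0% = growth of vehicle-only control cultures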; details: S. cerevisiae sgs1 mutant, stronger effect = higher value
How it was run: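 Inhibition of yeast growth served as the measure. The mutant strain was treated with each compound, and growth was normalised to cultures receiving vehicle alone.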

[16] = at 5.0 µM (retest, dose inferred, filed as 0.5)
[17] = at 50.0 µM (retest, dose inferred, filed as 5.0)

Measured: growth inhibition

Cc1ccc(NC(c2ccccc2)c2ccc3cccnc3c2O)cc1 (centres undefined)
inactive: [1]; at 100.0 µM 12% | [2]; at 1.2 µM 0% | [2]; at 3.7 µM -1% | [2]; at 11.0 µM 1% | [2]; at 33.0 µM -26% | [2]; at 100.0 µM 2% | [3]; [16] 9% | [3]; [17] 10% | [4]; at 1.2 µM 0% | [4]; at 3.7 µM -1% | [4]; at 11.0 µM 0% | [4]; at 33.0 µM 2% | [4]; at 100.0 µM 5% | [5]; [16] 48% | [5]; [17] 45% | [5]; at 50.0 µM 59.9% | [6]; at 1.2 µM -8% | [6]; at 3.7 µM -1% | [6]; [16] -18% | [6]; at 11.0 µM -31% | [6]; at 33.0 µM 8% | [6]; [17] -3% | [6]; at 50.0 µM 56.5% | [6]; at 100.0 µM 3% | [7]; at 1.2 µM 0% | [7]; at 3.7 µM 1% | [7]; at 11.0 µM -1% | [7]; at 33.0 µM -1% | [7]; at 100.0 µM -2% | [8]; at 1.2 µM 2% | [8]; at 3.7 µM 2% | [8]; at 11.0 µM 3% | [8]; at 33.0 µM -22% | [8]; at 100.0 µM 9% | [9]; [16] 5% | [9]; [17] 10% | [9]; at 50.0 µM 33% | [10]; at 1.2 µM -15% | [10]; at 3.7 µM 3% | [10]; at 11.0 µM -10% | [10]; at 33.0 µM -2% | [10]; at 100.0 µM -12%
active: [3]; at 50.0 µM 79.7%

CCCCCOC(=S)SC(=O)OCC
active: [11]; at 100.0 µM 94% | [13]; at 100.0 µM 92% | [14]; at 33.0 µM 84% | [14]; [17] 95% | [14]; at 50.0 µM 98% | [14]; at 100.0 µM 95% | [1]; [17] 95% | [1]; at 50.0 µM 98.5% | [1]; at 100.0 µM 86% | [2]; at 100.0 µM 92% | [3]; [17] 97% | [3]; at 50.0 µM 97.7% | [6]; at 33.0 µM 82% | [6]; [17] 96% | [6]; at 50.0 µM 96.8% | [6]; at 100.0 µM 94% | [7]; at 100.0 µM 90% | [8]; at 100.0 µM 95% | [15]; at 33.0 µM 90% | [15]; at 100.0 µM 97% | [9]; [17] 96% | [9]; at 50.0 µM 96.6% | [10]; at 33.0 µM 90% | [10]; at 100.0 µM 98%
inactive: [11]; at 1.2 µM 0% | [11]; at 3.7 µM 7% | [11]; at 11.0 µM 27% | [11]; at 33.0 µM 63% | [12]; at 1.2 µM -3% | [12]; at 3.7 µM 9% | [12]; at 11.0 µM 18% | [12]; at 33.0 µM 30% | [12]; at 100.0 µM 36% | [13]; at 1.2 µM -4% | [13]; at 3.7 µM -2% | [13]; at 11.0 µM 6% | [13]; at 33.0 µM 37% | [14]; at 1.2 µM 1% | [14]; at 3.7 µM 32% | [14]; [16] 20% | [14]; at 11.0 µM 51% | [1]; at 1.2 µM -3% | [1]; at 3.7 µM 3% | [1]; [16] 27% | [1]; at 11.0 µM 26% | [1]; at 33.0 µM 48% | [2]; at 1.2 µM -5% | [2]; at 3.7 µM -4% | [2]; at 11.0 µM 12% | [2]; at 33.0 µM 42% | [3]; [16] 33% | [4]; at 1.2 µM -7% | [4]; at 3.7 µM -6% | [4]; at 11.0 µM -7% | [4]; at 33.0 µM 1% | [4]; at 100.0 µM 30% | [5]; [16] 9% | [5]; [17] 53% | [5]; at 50.0 µM 64.8% | [6]; at 1.2 µM 2% | [6]; at 3.7 µM 6% | [6]; [16] 55% | [6]; at 11.0 µM 40% | [7]; at 1.2 µM -4% | [7]; at 3.7 µM 6% | [7]; at 11.0 µM 4% | [7]; at 33.0 µM 39% | [8]; at 1.2 µM -1% | [8]; at 3.7 µM 2% | [8]; at 11.0 µM 14% | [8]; at 33.0 µM 63% | [15]; at 1.2 µM -3% | [15]; at 3.7 µM 4% | [15]; at 11.0 µM 45% | [9]; [16] 43% | [10]; at 1.2 µM -5% | [10]; at 3.7 µM 5% | [10]; at 11.0 µM 33%

CN(C)c1ccc(C2CC(C)(O)Oc3cc4c(cc32)OCO4)cc1 (centres undefined)
inactive: [11]; at 1.2 µM -1% | [11]; at 3.7 µM -1% | [11]; at 11.0 µM 10% | [11]; at 33.0 µM 28% | [12]; at 1.2 µM 2% | [12]; at 3.7 µM 4% | [12]; at 11.0 µM 20% | [12]; at 33.0 µM 36% | [12]; at 100.0 µM 59% | [13]; at 1.2 µM -2% | [13]; at 3.7 µM -3% | [13]; at 11.0 µM 0% | [13]; at 33.0 µM 4% | [13]; at 100.0 µM 48% | [14]; at 1.2 µM -1% | [14]; at 3.7 µM -2% | [14]; [16] 10% | [14]; at 11.0 µM 5% | [14]; at 33.0 µM 12% | [14]; at 50.0 µM 24.6% | [14]; at 100.0 µM 40% | [1]; at 1.2 µM -6% | [1]; at 3.7 µM 0% | [1]; [16] -20% | [1]; at 11.0 µM 2% | [1]; at 33.0 µM 4% | [1]; [17] 12% | [1]; at 50.0 µM 14.3% | [1]; at 100.0 µM 29% | [2]; at 1.2 µM -1% | [2]; at 3.7 µM 1% | [2]; at 11.0 µM 9% | [2]; at 33.0 µM 27% | [2]; at 100.0 µM 58% | [3]; [16] 2% | [3]; at 50.0 µM 34.7% | [4]; at 1.2 µM -5% | [4]; at 3.7 µM -16% | [4]; at 11.0 µM 4% | [4]; at 33.0 µM -3% | [4]; at 100.0 µM 16% | [5]; [16] 1% | [5]; [17] 37% | [5]; at 50.0 µM 21.3% | [6]; at 1.2 µM -5% | [6]; at 3.7 µM -3% | [6]; [16] 18% | [6]; at 11.0 µM 3% | [6]; at 33.0 µM 10% | [6]; at 50.0 µM 27.9% | [6]; at 100.0 µM 16% | [7]; at 1.2 µM -1% | [7]; at 3.7 µM -2% | [7]; at 11.0 µM -1% | [7]; at 33.0 µM 7% | [7]; at 100.0 µM 46% | [8]; at 1.2 µM -3% | [8]; at 3.7 µM 0% | [8]; at 11.0 µM 2% | [8]; at 33.0 µM 11% | [8]; at 100.0 µM 41% | [15]; at 1.2 µM -1% | [15]; at 3.7 µM 7% | [15]; at 11.0 µM 23% | [15]; at 33.0 µM 55% | [9]; [16] 23% | [9]; at 50.0 µM 43.5% | [10]; at 1.2 µM 24% | [10]; at 3.7 µM 57%
active: [11]; at 100.0 µM 70% | [14]; [17] 77% | [3]; [17] 83% | [6]; [17] 79% | [15]; at 100.0 µM 87% | [9]; [17] 93% | [10]; at 11.0 µM 89% | [10]; at 33.0 µM 92% | [10]; at 100.0 µM 95%
